TGFb SMAD3 inh – qHTS for Inhibitors of TGF-b | HepG2 CAGA-GFP TGF-b/SMAD3 reporter, GFP fluorescence, 18 h; TGF-beta stimulated, 500 pg/mL final | Potency, µM (highest dose often 46.1 µM), most hits filed as inhibitors | actives 1.2% (n = 410,000); note: nearly all actives have a fitted effect of over 65% in size
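Smad-responsive CAGA-GFP expression was quantified in HEPG2 cells exposed to compounds and 500 pg/mL final TGF-beta for 18 h at 37 degrees C; unstimulated wells defined full inhibition.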
ATXN2 expr inh – Primary qHTS for Inhibitors of ATXN expression. HEK-293 ATXN2-luciferase reporter, luminescence, 24 h. actives 0.72% (n = 360,000). Potency, µM (top dose mostly 57 µM), usual class: inhibitors; note: nearly all actives have a fitted effect of over 55% in size
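qHTS (up to 57 uM final) was run with 24 h compound exposure of reporter cells at 37 °C. Each well was multiplexed: SteadyGlo luminescence measured ATXN2-luciferase expression after a fluorogenic Gly-Phe-AFC viability readout (25 uM final).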
HepG2 tox – qHTS for Inhibitors of TGF-b: Cytotox Counterscreen. HepG2 CAGA-GFP viability, ATP luminescence, 18 h. Potency, µM (top dose mostly 46.1 µM), actives largely listed as cytotoxic. actives 0.76% (n = 410,000). AID 588856, 2011
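CellTiter-Glo luminescence gave cytotoxicity after 18 hours at 37 degrees C. The cells were HepG2 CAGA-GFP in 1% FBS DMEM, stimulated with 500 pg/mL TGF-beta after compound addition. %Activity was normalised to no-cell wells (complete cell-killing) and DMSO (no toxicity), and curves were fitted and classified.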
Giardia kill – Small Molecules that selectively kill Giardia lamblia: qHTS; actives 0.15% (n = 340,000); Giardia lamblia trophozoite viability; activity change, % at 7.66 µM, hits read low; in the data active = activity change below about -80%; inconclusive = between about -30% and that limit;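 note: parasites exposed to compound for two days anaerobically before the ATP read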
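ATP-content bioluminescence gauges trophozoite survival. Cells (100/well) receive compound and incubate anaerobically for 48 hrs at 37 deg C; detection reagent follows for 15-30 min at room temperature.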
ATXN viability – Viability Counterscreen for Primary qHTS for Inhibitors of ATXN expression | actives 0.49% (n = 400,000) | Potency, µM (highest dose often 56.7 µM), most hits filed as cytotoxic | S2 cells (HEK-293 line with an ATXN2-luciferase reporter) viability, CellTiter-Fluor protease fluorescence, 24 h; note: nearly all actives have a fitted effect of over 40% in size
uPA generation – qHTS for Inhibitors of Cell Surface uPA Generation | cell surface uPA generation assay, qHTS | Potency, µM (highest dose often 38.3 µM), usual class: inhibitors | AID 540303, 2011 | actives 0.31% (n = 330,000); active = well fitted inhibition curve with a large enough effect; inconclusive = small, poorly fitted or top-dose-only effect; inactive = no such curve, though single readings can be large or run the other way; tested in mouse RAW 264.7 cells; note: nearly all actives have a fitted effect of over 55% in size
Of the large screens only hits and unclear results are named; the others gave an inactive call; ! = not confirmed by another sample. The list is not random: actives were taken first. Their share in the collection is about 2.6%. Unless noted, calls come from the whole dose curve; as a rule, active = well fitted curve in the direction sought with a large enough effect; inconclusive = small, poorly fitted or top-dose-only effect, or another doubt; inactive = no such curve, though single readings can be large; an effect the other way counts as inactive or inconclusive.

Cc1ccc(NC(=O)/C=C/c2ccc([N+](=O)[O-])s2)cc1	none
Cc1sc2nc(SCC(=O)N(C)c3ccccc3)n(C)c(=O)c2c1C	uPA generation inconclusive
O=C(NCc1ccccc1)C1=C[C@@H](c2csc3ccccc23)C[C@@H](OCCCCO)O1	TGFb SMAD3 inh inconclusive, ATXN2 expr inh 5.6µM, ATXN viability inconclusive, uPA generation inconclusive
Nc1c(Cl)cc(C2=NCCn3c2c2ccc(C(F)(F)F)cc2[n+]3[O-])cc1Cl	Giardia kill -94
CCCS(=O)c1ccc2nc(NC(=O)OC)[nH]c2c1 (stereo not given)	none (no result: TGFb SMAD3 inh, HepG2 tox, Giardia kill, uPA generation)
Cc1cccc2sc(N(Cc3cccnc3)C(=O)Cc3ccccc3)nc12	TGFb SMAD3 inh 13µM (no result: ATXN2 expr inh, Giardia kill, ATXN viability, uPA generation)
Cn1nnnc1Sc1ncnc2scc(-c3ccc(F)cc3)c12	TGFb SMAD3 inh 11µM, ATXN2 expr inh inconclusive, HepG2 tox 10µM!, ATXN viability inconclusive
N/C(=N\OC(=O)c1ccccc1Cl)c1ccccn1	ATXN2 expr inh 16µM (no result: uPA generation)
O=C(N/N=C/c1cc(Br)ccc1O)c1ccncc1	TGFb SMAD3 inh inconclusive, ATXN2 expr inh 2.8µM
CCc1ccc(NC(=O)Cn2nc(SC)c(S(=O)(=O)c3ccc(OC)cc3)c2N)cc1	none (no result: Giardia kill, uPA generation)
CC(=O)c1c(C)[nH]c(C(=O)OCC(=O)Nc2ccc(Cl)c(S(=O)(=O)N(C)C)c2)c1C	TGFb SMAD3 inh inconclusive, ATXN viability 13µM (no result: ATXN2 expr inh)
CCOc1ccc(NC(=O)c2ccccn2)cc1	TGFb SMAD3 inh inconclusive, ATXN2 expr inh 10µM, Giardia kill -93, uPA generation 1.6µM
Cc1c(NS(=O)(=O)c2ccc(C(C)(C)C)cc2)c(=O)n(-c2ccccc2)n1C	none (no result: Giardia kill, uPA generation)
CCOc1ccc(Nc2c(S(=O)(=O)c3ccc(C)cc3)cnc3cc(OC)c(OC)cc23)cc1	none (no result: Giardia kill, uPA generation)
COc1cc(NC(=O)c2ccc(C)cc2C)ccc1NC(=O)c1cccs1	none
CCC(=O)N1c2ccccc2CC1C(=O)NCCN1CCN(c2cccc(C)c2C)CC1 (stereo not given)	none (no result: Giardia kill, uPA generation)
COc1cccc2c1N(C)C(=O)CC21C=CC(=O)C=C1	none (no result: ATXN2 expr inh, ATXN viability, uPA generation)
C=CC[C@H](CC(=O)N(CCO)Cc1ccccc1)C(=O)N[C@@H](COC(=O)[C@@H](CC=C)Cc1ccc(F)cc1)Cc1c[nH]c2ccccc12	TGFb SMAD3 inh inconclusive, ATXN viability 28µM, uPA generation inconclusive
COc1ccc(-c2cc(C)no2)cc1S(=O)(=O)N1CCN(c2ccc(C(C)=O)cc2)CC1	none (no result: ATXN2 expr inh, Giardia kill, ATXN viability, uPA generation)
CCCOc1ccc(Br)cc1CSC(=N)N	TGFb SMAD3 inh inconclusive, ATXN2 expr inh inconclusive, uPA generation 5.6µM
Cn1nnnc1Sc1ncnc2scc(-c3ccc[nH]3)c12	TGFb SMAD3 inh inconclusive, ATXN2 expr inh 10µM, ATXN viability inconclusive, uPA generation inconclusive
COc1ccc(C(=O)NNC(=O)c2ccccn2)cc1	ATXN viability inconclusive, uPA generation 3.2µM (no result: ATXN2 expr inh)
O=C(NNC(=O)c1ccc(Cl)c(Cl)c1)c1ccncc1	HepG2 tox 4.5µM

Screens: PubChem, National Center for Advancing Translational Sciences (NCATS)
